Screening data as filed in PubChem.
Sampled rows, rich in hits. Any-hit rate of the full collection: about 3.1%.
Beta apoptosis = beta cell apoptosis inhibition | INS-1E cytokine-induced death, ATP luminescence, 48 h; percent of positive-control rescue, neutral wells zero | protection from apoptosis, % (concentration not given with the values) | 300,000 compounds, 0.8% hits;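 active = Every replicate reaches about 75%, or at least half do and their mean reaches it too, limit read from the data; inconclusive = At least half of replicates reach the limit but their mean does not; inactive = Under half of replicates reach the limit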;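 note: 0% = cytokine-treated negative control wells and 100% = positive control rescue; higher means more ATP so stronger rescue from cytokine killing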
PP5 inh = PP5 (human) phosphatase inhibition; 320,000 compounds, 0.18% hits; inhibition, % at 6.7 µM; purified PP5c, OMFP substrate fluorescence; P53041;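 active = inhibition above the campaign's mean inhibition across all tested compounds plus 3 SD, cut at about 9.5% in these data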;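 note: 0% = DMSO only and 100% = 100 µM cantharidin control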
Target sequence (P53041 whole entry, looked up): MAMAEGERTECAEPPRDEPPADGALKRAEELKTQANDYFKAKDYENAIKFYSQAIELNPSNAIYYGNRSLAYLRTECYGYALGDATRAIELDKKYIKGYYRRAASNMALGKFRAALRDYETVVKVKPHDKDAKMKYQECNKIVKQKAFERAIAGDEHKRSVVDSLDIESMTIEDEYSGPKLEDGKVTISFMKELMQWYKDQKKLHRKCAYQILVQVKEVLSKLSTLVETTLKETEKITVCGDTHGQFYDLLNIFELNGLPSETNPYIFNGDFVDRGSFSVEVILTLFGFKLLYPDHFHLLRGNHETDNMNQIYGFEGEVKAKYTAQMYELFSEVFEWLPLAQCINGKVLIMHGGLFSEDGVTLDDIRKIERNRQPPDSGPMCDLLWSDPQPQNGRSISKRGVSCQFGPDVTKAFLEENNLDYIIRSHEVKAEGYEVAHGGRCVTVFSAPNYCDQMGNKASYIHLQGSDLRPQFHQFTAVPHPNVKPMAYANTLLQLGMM
CSC inhib = cancer stem cell inhibition; cancer stem cell-like cells viability, luminescence; inhibition, % at 7.5 µM; 300,000 compounds, 1.1% hits; AID 2717; in the data active = inhibition above about 75%; inconclusive = no clear call, values can overlap the other calls; tested in HMLE shEcad cells
PP1 inh = blocks human PP1-alpha phosphatase, a PP5 counter-screen; P62136; purified PP1alpha, OMFP fluorescence; inhibition, % at 6.7 µM; 320,000 compounds, 0.9% hits;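 active = inhibition above the mean inhibition of all tested compounds plus 3 SD, computed separately for each screening campaign, cut at about 15% in these data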
SKKanGAS inh = SKKanGAS growth inhibition. AID 1662. inhibition, % at 7.5 µM. 300,000 compounds, 1.3% hits. S. pyogenes SKKanGAS, kanamycin growth, BacTiter-Glo, 6 h;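 active = mean replicate score, as percent of positive control median, at least 50; inconclusive = mean below 50 but one replicate at or above 50; inactive = mean and every replicate below 50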;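 note: strain carries kanamycin resistance gene driven by streptokinase promoter and grows in 40 µg/ml kanamycin; loss of luminescence reflects streptokinase promoter inhibition or plain growth inhibition; 0% = median of DMSO wells and 100% = positive control at its reference dose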
PP1 inh confirm = confirmation of human PP1 phosphatase inhibitors. purified PP1alpha, OMFP substrate fluorescence. inhibition, % at 6.7 µM. shares compounds with PP1 inh. 1,900 compounds, 52% hits. AID 2358;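 active = mean PP1 inhibition above a set limit taken from the earlier primary screen, cut at about 15% in these data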
PP5 inh counter = inhibits human PP5 phosphatase in PP1 counter-screen; purified PP5c, OMFP fluorescence; AID 2360; 1,900 compounds, 4% hits; shares compounds with PP1 inh; inhibition, % at 6.7 µM;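 active = mean PP5 inhibition over triplicate wells above about 9.5% taken from the earlier PP1 screen, limit read from the data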
Numbers without * were called inactive; u = inconclusive; x = no result shown.

SMILES | Beta apoptosis | PP5 inh | CSC inhib | PP1 inh | SKKanGAS inh | PP1 inh confirm | PP5 inh counter
COc1cc(O)ccc1/C=N/NC(=O)c1ccc([N+](=O)[O-])cc1 | -4.0 | 1.7 | -1.2 | -1.8 | -5.3 | x | x
Cc1ccc(SC[C@H](C)CN2CC[C@H](C)CCC2=O)cc1 | -4.8 | 3.9 | -5.0 | -1.3 | 5.8 | x | x
Cc1cc(C2=NNC(=Nc3ccc(S(=O)(=O)N4CCOCC4)cc3)SC2)c(C)n1C | -3.4 | 0.0 | 6.6 | 17.8* | 1.5 | -0.5 | -3.1
O=c1[nH]c(C2CCN(S(=O)(=O)c3ccc(C(F)(F)F)cc3)CC2)nc2c1nnn2Cc1ccc(F)cc1 | x | 6.1 | 0.6 | 18.7* | 29.5 | 5.2 | 5.3
O=C(NCC1CCCCC1)c1cccc(-c2ccc(O)cc2)c1 | 1.3 | -1.8 | 52.9 | 18.3* | 20.3 | -2.0 | 0.3
O=C(O)c1ccc(N2C(=O)CC(SC(=NCc3ccc4c(c3)OCO4)Nc3ccccc3)C2=O)cc1 (stereo not given) | 2.4 | 4.0 | -7.2 | 8.6 | 16.1 | x | x
N#Cc1c(=O)c2nc(NCCCO)ncc2n2c(=O)c3ccccc3[nH]c12 | x | 4.8 | 16.0 | 19.8* | -12.3 | 16.7* | 0.8
CN(C)CCCO[C@@H]1[C@H]2OC(C)(C)O[C@H]2O[C@@H]1[C@H](O)CO | -1.1 | -0.3 | -3.7 | 4.6 | x | x | x
O=C(Nc1ccc(N2CCN(C(=O)c3ccco3)CC2)cc1)c1ccc(Br)cc1 | 0.5 | 0.6 | -0.6 | 20.9* | -1.5 | 39.3* | -1.6
Cc1ccc(C(C)C)c(OCc2nn(CC(=O)c3ccc(Cl)cc3)c3[n+]2CCCCC3)c1 | 136.1* | 3.2 | u | 23.0* | 23.4 | -17.5 | -0.6
O=C(Nc1ccc(Oc2ccc3c(c2)C(=O)N(c2ccc(O)cc2)C3=O)cc1)c1cccs1 | 2.6 | -2.5 | -8.4 | 22.0* | 13.3 | 9.7 | -5.3
CC(=O)Nc1sc(NC(=O)c2ccc(Cl)cc2)nc1-c1cccs1 | -5.8 | -0.9 | -6.2 | -3.5 | 7.8 | x | x
CCOC(=O)c1cnc(NCc2ccccc2)nc1C | 2.7 | 2.7 | -5.0 | -14.8 | 6.4 | x | x
Cc1cc(C)n2nc(C(=O)N/N=C/c3cccc(Cl)c3)nc2n1 | 5.9 | 0.1 | 10.6 | 17.8* | 5.5 | 0.2 | -2.0
CCN(CC1COc2ccccc2O1)C(=S)NC1CC2CCC1C2 (stereo not given) | 1.5 | -0.1 | -4.5 | -1.5 | 16.3 | x | x
CC(Nc1n[nH]c(=O)[nH]c1=O)C(=O)N/N=C/c1cccs1 (stereo not given) | x | -0.9 | -11.5 | -4.8 | 3.3 | x | x
CCOC(=O)C1=C(c2ccccc2)NC(N)=NC1c1ccc(OCc2ccc(Cl)cc2)c(OC)c1 (stereo not given) | -11.1 | 5.3 | 75.5* | 24.9* | 31.1 | 29.0* | -0.3
CCOCCCNC(=O)C(c1ccc(OC)cc1)N(Cc1ccc2c(c1)OCO2)C(=O)c1ccccc1O (stereo not given) | x | -0.1 | 3.4 | -0.7 | 6.6 | x | x
Cc1ccc2nc(NNC(=O)c3ccc(S(=O)(=O)N4CCc5ccccc5C4)cc3)sc2c1 | 98.4* | 1.1 | 102.3* | 28.6* | 79.4* | 25.0* | 1.7
CCOC(=O)Cc1csc(NC(=O)c2sc3nc4ccc(CC)cc4cc3c2N)n1 | -4.9 | 0.2 | -19.0 | 30.1* | 2.4 | 25.0* | -2.2
Cc1ccc(S(=O)(=O)N2[C@@H](c3ccc(Cl)cc3)C(C(=O)O)=CC[C@H]2c2ccc(Cl)cc2)cc1 | 3.7 | 5.2 | 17.0 | 21.5* | x | 12.1 | 0.2
CCOC(=O)c1cnc(-n2nc(C)cc2C)nc1NCc1ccccc1 | 98.8* | 7.0 | 18.4 | 53.6* | 89.3* | 58.2* | 0.6
O=C(COc1ccc([N+](=O)[O-])cc1)Nc1nc(-c2ccccn2)cs1 | x | 0.8 | 54.9 | 41.0* | 57.2* | 37.0* | -0.3
CCCCC(=O)NC(=S)Nc1cccc(Cl)c1N1CCCCC1 | -2.4 | 0.3 | x | 2.3 | -13.6 | x | x
CN(C)C(=O)c1ccc(N/C=C(\C=O)c2nc3ccccc3o2)cc1 | -2.4 | -3.5 | -10.2 | 1.1 | -1.1 | x | x
SMILES | Beta apoptosis | PP5 inh | CSC inhib | PP1 inh | SKKanGAS inh | PP1 inh confirm | PP5 inh counter
CC(C)c1ccc(N=c2c([N+](=O)[O-])nn(-c3ccc4c(c3)OCCO4)n2O)cc1 | -0.1 | 1.0 | 23.1 | 3.4 | 21.1 | x | x
Cc1cccc(C)c1Nc1c(-c2ccccn2)nc2ccccn12 | 13.9 | 2.3 | 39.4 | 28.1* | 96.6* | 5.0 | -0.1
COC(=O)c1ccc(NC(=O)c2ccc(NC(=O)c3ccco3)cc2)cc1 | -0.1 | 1.6 | 9.9 | 29.5* | -3.7 | 26.2* | -1.6
COc1ccc(NC(=O)c2cn(-c3ccccc3)nc2-c2ccncc2)cc1 | -1.2 | 2.5 | 5.5 | -1.9 | 4.8 | x | x
CCCCCCCN1CCN=C1N(C)C | -3.1 | 1.8 | 2.4 | 2.0 | x | x | x
Cc1nc(S/C(=C/c2ccc(-c3cc(Cl)ccc3C)o2)C(=O)O)n[nH]1 | -6.9 | 2.7 | 37.1 | 18.8* | 43.9 | 18.4* | 1.4
COc1ccc(Cn2c(SCc3ccccc3C)nc3cc(OC)c(OC)cc3c2=N)cc1 | 108.5* | 2.9 | 99.7* | 29.6* | 60.1* | 3.4 | -1.2
COCc1nnc(NC(=O)c2ccc(S(=O)(=O)N(C)C3CCCCC3)cc2)o1 | 1.1 | 0.0 | -10.4 | 17.8* | 61.7* | 3.5 | -2.8
COC(=O)CCC(C)N1CCC(Oc2ccc(C(=O)NCc3ccccn3)cc2)CC1 (stereo not given) | x | x | x | x | 3.2 | x | x
CCOC(=O)c1cc(NC(=O)C2C3CCC(O3)C2C(=O)O)cc(C(=O)OCC)c1 (stereo not given) | x | 64.8* | x | 56.9* | -2.1 | 12.7 | 18.6*
CN(c1ccccc1)S(=O)(=O)c1ccc(C(=O)Nc2nnc(C3=COCCO3)o2)cc1 | -3.5 | 0.7 | 22.5 | 25.7* | 7.8 | 15.4* | 1.9
COc1cccc(-n2c(N)cc(=O)nc2SCC(=O)N2CCN(c3ccccc3)CC2)c1 | -6.0 | 0.7 | -1.7 | 1.1 | -4.6 | x | x
Cc1ccc(Nc2nc(NCc3ccco3)c3ccccc3n2)cc1 | 76.5* | 4.1 | 56.2 | 19.9* | 8.3 | 14.9 | -1.9
Nc1ccc2c(c1)C(=O)c1ccccc1C2=O | 0.5 | 0.7 | 7.9 | 1.2 | -8.2 | x | x
CC1(c2ccc(Cl)cc2)NC(=O)N(CC(=O)N2CCN(S(=O)(=O)c3ccccc3)CC2)C1=O (stereo not given) | -1.3 | 2.2 | 6.4 | 0.3 | -6.5 | x | x
CC(C)NC(=O)NC(=O)CSc1nnc(COc2ccccc2F)n1C(C)C1CC2CCC1C2 (stereo not given) | x | 10.1* | x | 21.3* | 50.8* | 5.3 | 3.4
O=C(Nc1cccc(C(F)(F)F)c1)c1ccc2nc(-c3ccco3)c(-c3ccco3)nc2c1 | 0.1 | 0.7 | 28.6 | 32.3* | 23.5 | 11.5 | -0.2
